In the library only some 18% were active in any assay of this set; here they are far more common.
TDP1 block: inhibitors of human tyrosyl-DNA phosphodiesterase TDP1; Q9NUW8; recombinant TDP1, AlphaScreen DNA substrate cleavage; Potency, µM (titrated, usually from 130 µM), without a hit: at the highest dose activity change, negative = inhibition, most hits filed as inhibitors; 0.28% of 350,000 active; further: nearly all actives have a fitted effect of over 40% in size
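Recombinant human Tdp1 (E. coli-expressed, 1 nM final) preincubated with compounds 15 min at room temperature, then 5'-biotin/3'-phosphotyrosine-FITC DNA substrate (15 nM final) added for 5 min. AlphaScreen beads (10 ug/ml final) added 10 min; cleavage lowers signal.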
DT40 TDP1 no CPT: qHTS for Inhibitors of human tyrosyl-DNA phosphodiesterase 1 (TDP1): qHTS in cells in absence of CPT | DT40 Tdp1-/- hTDP1 cells, no CPT, ATP luminescence, 48 h | Potency, µM (highest dose often 46.2 µM), without a hit: at the highest dose activity change, negative = growth inhibition, most hits filed as inhibitors | 15% of 420,000 active | AID 686978, 2013; further: nearly all actives have a fitted effect of over 55% in size
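Seeded 400 DT40-hTDP1 cells/well (vehicle DMSO, no 20 nM CPT); pinned compounds; ≥48 hr at 37 °C; CellTiter-Glo luminescence as viability measure.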
PLK1 PBD block: PLK1 (human) polo-box domain binding inhibition | 2.8% of 360,000 active | P53350 | Plk1 PBD binding of FITC phosphopeptide, fluorescence polarization | Potency, µM, without a hit: max response, negative = inhibition, actives largely listed as inhibitors; further: series mostly up to about 57 µM; nearly all actives have a fitted effect of over 65% in size
KAT2A inh: GCN5L2 (KAT2A) acetyltransferase inhibition; GCN5L2 HAT assay, ThioGlo1 CoA-SH fluorescence; Potency, µM (series often up to 58.9 µM), without a hit: at the highest dose activity change, negative = inhibition, actives largely listed as inhibitors; 0.21% of 390,000 active
Target sequence (Q92830 whole entry, looked up): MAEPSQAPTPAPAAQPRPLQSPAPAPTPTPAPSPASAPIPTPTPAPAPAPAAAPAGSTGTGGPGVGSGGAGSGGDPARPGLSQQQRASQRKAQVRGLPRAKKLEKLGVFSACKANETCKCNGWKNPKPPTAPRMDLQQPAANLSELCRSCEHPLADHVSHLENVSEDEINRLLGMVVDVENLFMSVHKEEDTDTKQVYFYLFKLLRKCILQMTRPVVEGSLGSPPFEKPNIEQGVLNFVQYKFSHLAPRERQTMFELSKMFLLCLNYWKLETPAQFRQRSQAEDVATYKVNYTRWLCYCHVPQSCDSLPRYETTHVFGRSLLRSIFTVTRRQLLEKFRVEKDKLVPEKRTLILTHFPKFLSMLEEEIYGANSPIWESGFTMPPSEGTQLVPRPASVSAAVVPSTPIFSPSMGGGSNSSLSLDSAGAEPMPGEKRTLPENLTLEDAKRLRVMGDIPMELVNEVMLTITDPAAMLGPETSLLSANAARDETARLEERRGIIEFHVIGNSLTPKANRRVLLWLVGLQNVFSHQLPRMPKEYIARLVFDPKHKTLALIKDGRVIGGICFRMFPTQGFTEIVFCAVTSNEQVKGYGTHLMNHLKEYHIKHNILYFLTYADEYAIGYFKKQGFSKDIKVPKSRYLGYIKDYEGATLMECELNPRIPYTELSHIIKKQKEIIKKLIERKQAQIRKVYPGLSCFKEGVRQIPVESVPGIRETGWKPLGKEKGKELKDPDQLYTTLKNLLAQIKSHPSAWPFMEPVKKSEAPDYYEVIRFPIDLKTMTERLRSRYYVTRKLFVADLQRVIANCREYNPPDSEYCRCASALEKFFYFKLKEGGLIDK
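ThioGlo1-coupled HAT assay: 20nM GCN5L2, 70uM acetyl-CoA, 75uM H3(1-25) peptide, pH 7.5. Fluorescence read at 340/540nm at start and after 20 min at room temperature.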
DT40 TDP1 CPT: DT40-hTDP1 cell growth loss with CPT | chicken DT40 Tdp1-/-;hTDP1 cells + 20 nM CPT, ATP luminescence, 48 h | Potency, µM (titrated, usually from 46.2 µM), for the others: at the top dose activity change, negative = growth inhibition, hits mostly inhibitors | 12% of 420,000 active | AID 686979; further: nearly all actives have a fitted effect of over 55% in size
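Cell growth measured by CellTiter-Glo luminescence after a minimum 48 h, 37 C compound exposure with 20 nM CPT in Tdp1-knockout DT40 cells stably expressing hTDP1, seeded 400/well; qHTS titration format.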
VDR inh: inhibitors of human vitamin D receptor | Potency, µM, for inactives: max response, negative = inhibition, usual class: inhibitors | AID 504847 | VDR-SRC2-3 peptide fluorescence polarization, 2 h | 0.93% of 400,000 active
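Fluorescence polarization assay of small-molecule disruption of VDR binding to coregulator peptide SRC2-3. Compounds and controls pin-transferred, then read after 2 h incubation at ambient room temperature.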
* hit, by the source's call; ? = inconclusive; . = not tested or not shown; [ ] = remark or other dose. The call rests on the fitted dose curve; in most records, active means well fitted curve in the direction sought with a large enough effect; inconclusive means small, poorly fitted or top-dose-only effect, or another doubt; inactive means no such curve, though single readings can be large; an effect the other way counts as inactive or inconclusive. On the % scale 0 is the no-effect control and ±100 the full control effect; potency means the concentration at half of the fitted maximal effect.

SMILES	TDP1 block	DT40 TDP1 no CPT	PLK1 PBD block	KAT2A inh	DT40 TDP1 CPT	VDR inh
NC(=O)C(=O)N/N=C/c1c2ccccc2cc2ccccc12	-9%	14%	-16%	-8%	-8%	28%
Fc1cccc(CCN2CCNC[C@@H]2Cc2ccccc2)c1	.	?	-18%	.	?	-11%
Cc1cc(Sc2nc(N)ncc2[N+](=O)[O-])ncn1	.	1.3µM*	?	-3%	0.73µM*	-18%
Cc1ccc(CNC(=O)Cn2c(=O)n(-c3ccc(C)c(F)c3)c(=O)c3sc4ccccc4c32)cc1	1%	-9%	.	2%	3%	-11%
COc1ccc(/C(C)=N/NC(=O)CNC(=O)C(c2ccccc2)c2ccccc2)c(OC)c1	2%	?	5%	-5%	?	-2%
COc1cc(-c2nnc(-c3ccco3)o2)ccc1OCc1ccccc1	4%	?	-5%	-13%	?	-4%
O=C1C=C(NCc2ccccc2)c2ccccc2C1=O	4%	15µM*	?	-1%	5.8µM*	2µM*
CCc1cccc(CC)c1NC(=S)/C(=C(\[O-])c1ccc(Cl)s1)[n+]1ccccc1	3%	1.8µM*	-17%	3%	2.3µM*	-28%
Cc1cc(C)cc(C(=O)Nc2ccc(N3CCN(C(=O)c4ccco4)CC3)cc2)c1	4%	16µM*	-12%	-4%	?	-3%
CC(=O)Nc1cccc(/C(C)=N/NC(=O)c2cccc(S(=O)(=O)N3CCCC3)c2)c1	.	?	-10%	.	-27%	.
CC(C)CCNC(=O)c1cccc(-n2cnc3cccnc32)c1	3%	?	.	-3%	?	4%
Cc1cccc(CCN(C(=O)c2csnn2)C(C(=O)NC2CCCC2)c2ccco2)c1 (configuration not stated)	6%[0.0935 µM]	16µM*	-8%	-9%	15µM*	0%
CN(C)c1ccc(/C=C/c2cccc[n+]2[O-])cc1	8%	4%	13%	-4%	2%	-15%
O=C(Nc1nc2ccsc2c(=O)s1)c1ccc(Cl)cc1	.	-21%	-5%	15%	-6%	?
COc1cc(NC(=O)N2CCC3(CC2)Nc2cc(F)ccc2-n2cccc23)cc(OC)c1OC	5%	26µM*	.	-6%	16µM*	16%
CCCOc1cccc(C(=O)N(Cc2ccc(OC)c(OC)c2)C2CCS(=O)(=O)C2)c1 (configuration not stated)	6%	-10%	-8%	-1%	-9%	-10%
COc1ccc(C)cc1NS(=O)(=O)c1ccc(-c2cnc(C3CC3)o2)cc1	6%	0.065µM*	-1%	-22%	0.065µM*	3%
O=C(CCN1CCN(c2ccccc2)CC1)N/N=C/c1ccc(O)c(O)c1O	0%	?	11µM*	-22%	?	-15%
CC(Oc1cccc(Cl)c1)C(=O)Nc1ccccc1C(=O)N1CCCCC1 (configuration not stated)	4%	?	-14%	1%	23µM*	-1%
c1ccc2c(C[C@@H]3CNCCN3CC3CCCCC3)cccc2c1	5%	16µM*	5%	-15%	15µM*	-8%
O=C(CSc1n[nH]c(-c2ccccn2)n1)Nc1ccc(F)cc1	4%	7.3µM*	-16%	-3%	?	-10%
O=C(c1cc(C2CC2)on1)N1CCCC(N2CCN(c3ccc(F)cc3)CC2)C1 (configuration not stated)	3%	-22%	-16%	-13%	-18%	2%
COc1ccc(-c2cc(C(=O)Nc3ccc(OC)c(OC)c3)[nH]n2)c(C)c1	.	?	-9%	.	?	.
CCCN1CCN(C(=S)Nc2ccc3nc(N4CCN(CC)CC4)cc(C)c3c2)CC1	-2%	?	-2%	-5%	?	8%
COc1ccc(N(C(=O)c2snc(C(N)=O)c2N)C(C(=O)NCc2ccccc2)c2ccc(F)cc2)c(OC)c1 (configuration not stated)	.	?	1%	-8%	26µM*	?
SMILES	TDP1 block	DT40 TDP1 no CPT	PLK1 PBD block	KAT2A inh	DT40 TDP1 CPT	VDR inh
CC(C)(C)NC(=O)C(=O)NN=C1CCCCCC1	4%	0%	1%	-10%	2%	9%
COc1ccc(C2/C=C\CC(OCc3ccccc3)CC(=O)N2Cc2cccc(F)c2)cc1 (configuration not stated)	1%[56.1 µM]	21µM*	?	-11%	18µM*	-31%
COc1ccc2c(c1)CC(C)C/C2=N\NC(=O)c1ccco1 (configuration not stated)	4%	?	-2%	-3%	0%	-10%
Cc1cc(Nc2ccc(Cl)cc2C)nc(-n2nc(C)cc2C)n1	3%	1.6µM*	.	0%	5.2µM*	13%
COC(=O)c1cn([C@@H]2C[C@@H](C(=O)Nc3cccc(SC)c3)N(C3CCCC3)C2)nn1	.	-24%	.	.	3%[9.04 µM]	.
Cc1ccc(CNS(=O)(=O)c2ccc(-c3cnc(C4CC4)o3)cc2)cc1	-14%	?	-8%	-7%	?	-7%
Cc1ccn2c(NCc3ccccc3)c(-c3cccs3)nc2c1	5%	23µM*	-7%	-20%	16µM*	2%
CC(=O)N1N=C(c2ccc3ccccc3c2)OC1(C)C	3%	?	-12%	0%	18µM*	2%
Cn1nc(C(F)(F)F)c2cc(NC(=O)OCc3ccc(F)cc3)sc21	-4%	-12%	0%	-12%	-16%	7%
Cc1ccc(C(C)C)c(OCc2ccc(C(=O)N/N=C/c3cccc(O)c3O)cc2)c1	11%	5.2µM*	9%	-5%	3.7µM*	1%
CCOC(=O)C(C)NC(=O)C(NC(=O)C1CCC(CC)CC1)C(C)C (configuration not stated)	-5%	?	1%	.	15µM*	19%
COc1cc2cc(C(c3nnnn3Cc3ccc(F)cc3)N3CCCCCC3)c(=O)[nH]c2cc1OC (configuration not stated)	9%	?	-14%	0%	-20%	-9%
[N-]=C=C1C(=S)NC(=O)[C@H]([n+]2ccccc2)[C@H]1c1ccc(Cl)cc1	-10%	-6%	27µM*	11µM*	2%	45µM*
O=C(NCCC1=CCCCC1)C1CCCN(S(=O)(=O)c2cnc[nH]2)C1 (configuration not stated)	-1%	-2%	-5%	-5%	3%	-13%
Cc1ccc(OC(=O)c2ccncc2)c(C)c1	.	2%	2%	-4%	1%	-14%
